ELG1 DNA repair – blocks ELG1-dependent DNA repair in HEK293T cells; HEK293T ELG1-luciferase reporter, luminescence, 16 h; DNA damage induced by 5-fluorouridine; Potency, µM (top dose mostly 46.1 µM), without a hit: at the highest dose activity change, negative = inhibition, actives largely listed as inhibitors; actives 2.3% (n = 330,000); also: % is scaled to controls: 0 for no effect and ±100 for the full control effect; nearly all actives have a fitted effect of over 55% in size
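Overnight (16 hr) co-exposure of 2,000 cells/well to 5-fluorouridine and compound at 37 °C preceded detection. Luciferase was quantified via ONE-Glo luminescence; loss of signal denotes inhibition.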
ELG1 genotox – inducers of genotoxicity in HEK293T ELG1-luciferase cells | HEK293T ELG1-luciferase reporter, luminescence, 16 h | Potency, µM (top dose mostly 46 µM), for inactives: at the highest dose activity change, positive = activation, most hits filed as activators | actives 1.3% (n = 330,000); also: % of control where 0% means no effect; nearly all actives have a fitted effect of over 60% in size
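Genotoxic stress is detected as increased luminescence from luciferase-tagged ELG1 in HEK293T cells, measured with ONE-Glo after a 16 hr treatment at 37 °C.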
NPC1 promoter act – activators of NPC1 promoter | Huh7 NPC1 promoter luciferase reporter, 24 h | Potency, µM (top dose mostly 9.22 µM), for inactives: top-dose activation, hits mostly activators | actives 2.4% (n = 320,000) | AID 485313; also: % of control where 0% means no effect; nearly all actives have a fitted effect of over 60% in size
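Luminescence from an NPC1 promoter-driven luciferase reporter in stably transfected Huh7 cells was measured after 24 h compound treatment at 37 °C, followed by 10 min ambient incubation with luciferase detection reagent.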
SMN2 splice enh – SMN2 splice variant enhancement; HEK293 SMN2-luciferase splicing reporter, luminescence, 30-36 h; Potency, µM (doses to about 46.1 µM), for inactives: at the top dose activity change, positive = activation, hits mostly activators; actives 2.8% (n = 210,000); AID 1458; also: % of control where 0% means no effect; nearly all actives have a fitted effect of over 55% in size
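qHTS luciferase splicing reporter: luminescence rises when SMN2 exon 7 is included in transfected HEK293 cells. Compound exposure lasted 30-36 h at 37C, with 4.5 mM final sodium butyrate as control, followed by a ONE-Glo read.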
Rab9 promoter act – activators of Rab9 promoter; Huh7 Rab9 promoter-luciferase reporter, luminescence, 24 h; Potency, µM (highest dose often 9.22 µM), for inactives: at the top dose activation, negative = inhibition, usual class: activators; actives 2.8% (n = 320,000); also: % of control where 0% means no effect; nearly all actives have a fitted effect of over 60% in size
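Huh7 cells stably carrying a Rab9 promoter-luciferase reporter, 1500 cells per well in OP-MEM I with 10% FBS, treated with compound 24 hours at 37C. Luciferase activity read by luminescence after 10 minutes with Amplite reagent.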
FLuc counter – inhibits or activates purified firefly luciferase, miR-21 counter-screen. P08659. purified FLuc, Km substrates, luminescence inhibition. Potency, µM (doses to about 57.5 µM), inactives show at the top dose activity change, negative = inhibition, actives largely listed as inhibitors. actives 6.9% (n = 360,000). AID 588342;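 also: plate controls were vehicle for no effect and reference inhibitor for full effect; nearly all actives have a fitted effect of over 55% in size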
Target sequence (P08659 whole entry, looked up): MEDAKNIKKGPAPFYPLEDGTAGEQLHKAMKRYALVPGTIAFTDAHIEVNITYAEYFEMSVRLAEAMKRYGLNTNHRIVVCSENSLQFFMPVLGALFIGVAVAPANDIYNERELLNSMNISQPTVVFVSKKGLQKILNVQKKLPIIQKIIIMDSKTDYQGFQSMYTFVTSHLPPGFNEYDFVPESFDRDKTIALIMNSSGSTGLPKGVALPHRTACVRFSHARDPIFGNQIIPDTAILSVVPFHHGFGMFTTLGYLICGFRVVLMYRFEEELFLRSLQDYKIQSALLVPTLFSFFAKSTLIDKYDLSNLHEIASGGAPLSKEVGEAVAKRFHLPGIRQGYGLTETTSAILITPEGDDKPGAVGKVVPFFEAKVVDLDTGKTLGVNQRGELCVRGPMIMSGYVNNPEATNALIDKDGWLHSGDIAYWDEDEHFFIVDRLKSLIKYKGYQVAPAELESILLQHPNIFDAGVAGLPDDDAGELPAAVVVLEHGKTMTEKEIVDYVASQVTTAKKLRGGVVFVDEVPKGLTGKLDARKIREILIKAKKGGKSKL
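Purified P. pyralis luciferase, 10 nM final, with Km-level 10 uM D-luciferin and 10 uM ATP in 50 mM Tris acetate pH 7.5, 10 mM Mg acetate, 0.01% Tween-20, 0.05% BSA; 6-point qHTS titration about 60 µM downward; luminescence read.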
* hit, by the source's call; ? = inconclusive; nt = no result given; [ ] = remark or other dose. Rows were chosen to be rich in hits. Some 9.3% of all compounds tested hit in one or more screens of this group. Calls follow the shape of the dose curve; as a rule, active = well fitted curve in the direction sought with a large enough effect; inconclusive = small, poorly fitted or top-dose-only effect, or another doubt; inactive = no such curve, though single readings can be large; an effect the other way counts as inactive or inconclusive. Potency is read from the fitted curve at half-maximal effect.

SMILES	ELG1 DNA repair	ELG1 genotox	NPC1 promoter act	SMN2 splice enh	Rab9 promoter act	FLuc counter
CC1Cc2ccccc2N1C(=O)CCn1cccn1 (configuration not stated)	15%	-1%	-8%	nt	0%	-2%
CN(C)c1ccc(NC(=O)Nc2cccc3ccccc23)cc1	?	16%	28%	12%	?	2.7µM*
Cc1nnc(N2CCN(c3ccccc3F)CC2)c2c1nnn2Cc1ccc(F)cc1	nt	nt	nt	-3%	nt	0%
Cc1cc(C)nc(N2CCCC(C(=O)NCC(c3ccccc3)c3ccccc3)C2)n1 (configuration not stated)	23µM*	-1%	-2%	-11%	-16%	0%
COc1ccccc1CN1CCNC(=O)C1CC(=O)NCCc1cnccn1 (configuration not stated)	7%	0%	-2%	nt	-1%	-1%
CCC(C(=O)NC1CCCCC1)N(Cc1cccs1)C(=O)CCC(=O)Nc1cc(C)on1 (configuration not stated)	?	5%	2%	nt	0%	0%
CC1CCN(c2ccc(NC(=S)NC(=O)c3ccco3)cc2)CC1	?	1%	14%	-43%	?	12µM*
Cc1cn2c(=O)cc(COc3ccc(NC(=O)c4ccccc4C)cc3)nc2s1	nt	nt	nt	29%	nt	2%
Cc1nn(C)c2c1c(C(F)(F)F)cc(=O)n2C(C)C(=O)Nc1ccccc1F (configuration not stated)	nt	nt	nt	nt	nt	-8%
CC(C)C(C)(C#N)NC(=O)CSc1ncnc2sc(-c3ccccc3)cc12 (configuration not stated)	?	-7%	0%	nt	-2%	?
COc1cccc(/C=N/NC(=O)c2ccc(-c3ccccc3)cc2)c1O	?	2%	-33%	-78%	-29%	2%
COc1cccc(N2CCN(c3ncnc4onc(-c5ccc(Cl)cc5)c34)CC2)c1	nt	nt	nt	nt	nt	-2%
Cc1ccc2nc(-c3ccc(NC(=O)COc4ccccc4C(C)(C)C)cc3)sc2c1	nt	nt	nt	?	nt	9.5µM*
COc1cccc(CNC(=O)CCNS(=O)(=O)c2ccc3c(c2)CC(C)N3C(C)=O)c1 (configuration not stated)	8.2µM*	-1%[9.26 µM]	-1%	nt	-3%	0%
CNc1ccc(/C=C/C(=O)c2ccc3c(c2)OCCO3)cc1[N+](=O)[O-]	5%	?	2%	-8%	-7%	6µM*
Cc1cc(C(F)(F)F)n(-c2nc(C(=O)NNS(=O)(=O)c3ccccc3[N+](=O)[O-])cs2)n1	5.8µM*	1%	-5%	nt	1%	-19%
Cc1ccc(OCC(=O)NCC(=O)OCc2cc(=O)n3nc(C)sc3n2)cc1	nt	nt	nt	nt	nt	-3%
COc1ccc(-c2csc(C)n2)cc1Br	?	?	14%	17%	25%	15µM*
COC(=O)c1ccc(COc2ccc3c(c2)CCC3)o1	?	?	?	nt	?	17µM*
Fc1ccccc1CSc1nc2ncccc2[nH]1	?	10µM*	?	22µM*	?	15µM*
Nc1cc(=O)[nH]c(SCC(=O)N2N=C(c3ccc4ccccc4c3)CC2c2ccccc2)n1 (configuration not stated)	-15%	-10%	2%	nt	0%	3%
CCOc1ccc(CCNC(=O)CCc2cn(Cc3ccc(F)cc3)c3ccccc23)cc1	nt	nt	nt	nt	nt	-7%
CCN1C(=O)C(Cc2nc3ccccc3c(=O)n2-c2cccc(C)c2)c2ccccc21 (configuration not stated)	nt	nt	nt	11%	nt	-7%
COc1cc2[nH]c(C(=O)N3CCC(Cc4ccccc4)CC3)cc2c(OC)c1OC	?	-4%	0%	nt	-7%	24µM*
O=C(Nc1cccnc1)c1cc2c(s1)-c1ccccc1OC2	?	-1%	25%	nt	7%	?
SMILES	ELG1 DNA repair	ELG1 genotox	NPC1 promoter act	SMN2 splice enh	Rab9 promoter act	FLuc counter
C=CCn1c(CCNC(=O)c2ccccc2F)nnc1SCC(=O)Nc1nc2ccccc2s1	?	-3%	-3%	-23%	0%	-19%
O=c1[nH]c(C2CCN(S(=O)(=O)c3ccc(S(=O)(=O)NC4CC4)cc3)CC2)nc2c1nnn2Cc1cccc(F)c1	13µM*	-1%	-1%	nt	0%	1%
C[C@H](NC(=O)c1ccccc1Cl)C(=O)Nc1ccccc1F	5%	0%	1%	nt	4%	-2%
COc1ccc(N=Cc2c(O)[nH]c3ccccc23)cc1	?	?	1.6µM*	13µM*	1.6µM*	2.7µM*
COc1cc(OC)cc(C(=O)Nc2ccc3nc4n(c(=O)c3c2)CCCC4)c1	?	?	2.8µM*	nt	?	?
O=C(O)C1CC(C2CCCCN2)CN2CCCCC12 (configuration not stated)	nt	nt	nt	8%	nt	nt
COc1ccccc1C(=O)Nc1ccccc1N1CCN(C(=O)c2ccc(Cl)cc2)CC1	15µM*	-10%	-9%	nt	-1%	-4%
CCOC(=O)Cn1c(=O)c(-c2cc(Br)ccc2N)nc2ccccc21	-4%	0%	-7%	nt	1%	4%
O=C(COc1ccccc1Cl)Nc1ccc(N2CCN(C(=O)c3ccccc3)CC2)cc1	13µM*	-22%	-11%	nt	-7%	0%
Clc1cccc(Cl)c1/C=C/c1nc2ccccc2[nH]1	?	?	3.5µM*	11µM*	4.5µM*	0.67µM*
CC(=O)Nc1ccc(NC(=O)C(C)OC(=O)CCCN2C(=O)c3cccc4cccc(c34)C2=O)cc1 (configuration not stated)	?	9%	-3%	nt	4%	0%
CCCCCCCc1ccc(-c2ccc(O)cc2)nc1	?	?	?	14µM*	3.2µM*	19µM*
CC1=C(c2ccc(C)c(C)c2)S(=O)(=O)N(Cc2ccc(C(=O)NC(C)c3ccccc3)cc2)C1=O (configuration not stated)	nt	nt	nt	nt	nt	0%
COc1cc2c(cc1NC(=O)c1ccc3c(c1)OCO3)oc1ccccc12	?	12µM*	?	14µM*	3.2µM*	6.7µM*
C=CCNc1nc(-c2ccc([N+](=O)[O-])cc2)cs1	?	21µM*	?	?	3.5µM*	3µM*
COc1cc(O)c2c(=O)c3c(O[C@H]4O[C@@H](CO)[C@H](O)[C@@H](O)[C@@H]4O)ccc(O)c3oc2c1	8%	1%	nt	nt	nt	nt
Cc1ccccc1-c1nc2cc(Cl)ccc2c(=O)o1	-2%	0%	-4%	nt	1%	-11%
C/C=C(/C)C(=O)Nc1cccc(C2=NOC3(C2)C[C@H](C(N)=O)N(C(=O)Cc2ccc([N+](=O)[O-])cc2)C3)c1 (some centres not stated)	-2%	5%	-1%	nt	-1%	5%
CC(=O)Nc1nc2ccc(NC(=O)c3ccco3)cc2s1	?	?	21%	28%	?	?
O=C(Nc1ccc(NC(=O)C2CC2)nc1)c1ccco1	?	?	?	17%	?	?
CN=c1scc(C)n1/N=C/c1ccc(O)cc1	?	3.2µM*	3.2µM*	?	2.2µM*	3µM*
CCOC(=O)N1CCN(C(=O)c2cc(COc3ccc(F)cc3F)on2)CC1	?	?	18%	nt	?	?

Screening results: PubChem, National Center for Advancing Translational Sciences (NCATS)
